Screening results as filed in PubChem BioAssay.
Hits are enriched below; roughly 19% of the tested compounds scored in any of these assays.
HT1080NT lethal: qHTS for induction of synthetic lethality in tumor cells producing 2HG: qHTS for the HT-1080-NT fibrosarcoma cell line; HT-1080-NT fibrosarcoma viability, CellTiter-Glo ATP luminescence, 48 h; Potency, µM (series often up to 46.1 µM), for inactives: at the highest dose activity, negative = less viability, usual class: cytotoxic; 1.6% of 360,000 active;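 further: NT is the 2HG producing partner of a matched IDH1 knockdown line; 0% = DMSO-treated cells and -100% = media-only wells without cells; nearly all actives have a fitted effect of over 55% in size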
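Compounds were tested in concentration-response format on HT-1080-NT cells for 48 hours at 37 degrees C. Cell viability came from CellTiter-Glo luminescence; curves were classified by r2, response magnitude and activity.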
KB-V1 cytotox: qHTS assay for MDR1-selective chemotherapeutics: Primary screen using the drug-selected MDR subline cells KB-V1; KB-V1 MDR cells viability, CellTiter-Glo, 72 h; AID 1347076, 2019; Potency, µM (series often up to 46.1 µM), hits mostly cytotoxic; 3.4% of 400,000 active; further: nearly all actives have a fitted effect of over 60% in size
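Cytotoxicity via CellTiter-Glo luminescence after 72 h compound exposure at 37 degrees C. Cells: drug-selected KB-V1 line, DMEM phenol-red free plus 10% FBS. Compounds tested at multiple concentrations; normalized data fitted to concentration-effect curves.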
KB-3-1 tox: qHTS assay for MDR1-selective chemotherapeutics: Primary screen using the parental adenocarcinoma cell KB-3-1. KB-3-1 viability, CellTiter-Glo ATP luminescence, 72 h. Potency, µM (series often up to 46.1 µM), hits mostly cytotoxic. 1.4% of 400,000 active; further: nearly all actives have a fitted effect of over 60% in size
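Cytotoxicity measured as CellTiter-Glo luminescence after 72 h at 37 C. Compound titrations were pinned onto drug-naive KB-3-1 parental adenocarcinoma cells grown in DMEM with 10% FBS, and normalized data fitted to concentration-response curves.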
DT40 TDP1 CPT: qHTS for Inhibitors of human tyrosyl-DNA phosphodiesterase 1 (TDP1): qHTS in cells in presence of CPT | chicken DT40 Tdp1-/-;hTDP1 cells + 20 nM CPT, ATP luminescence, 48 h | Potency, µM (top dose mostly 46.2 µM), inactives show at the highest dose activity change, negative = growth inhibition, most hits filed as inhibitors | 12% of 420,000 active | AID 686979, 2013; further: nearly all actives have a fitted effect of over 55% in size
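Chicken DT40 Tdp1-/- cells stably complemented with human TDP1 were seeded at 400 cells/well in medium containing 20 nM camptothecin, exposed to pin-transferred compounds, and grown at 37 °C for at least 48 hr. Viability was read as ATP luminescence.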
HT1080 IDH1KD tx: qHTS for induction of synthetic lethality in tumor cells producing 2HG: qHTS for the HT-1080-IDH1KD cell line. AID 686971, 2013. 2% of 360,000 active. HT-1080 IDH1 knockdown viability, ATP luminescence, 48 h. Potency, µM (top dose mostly 46.1 µM), for the others: at the top dose activity, negative = toxicity, hits mostly cytotoxic;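 further: 0% = DMSO wells and -100% = cell-free medium wells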
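Luminescent ATP read-out (CellTiter-Glo, 10 min at room temperature) after 48 h compound exposure at 37 °C gave viability of IDH1-knockdown HT-1080 cells. Activity was normalised to DMSO and cell-free wells, then fitted as concentration-response curves.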
TDP1 cell noCPT: qHTS for Inhibitors of human tyrosyl-DNA phosphodiesterase 1 (TDP1): qHTS in cells in absence of CPT | DT40 Tdp1-/- hTDP1 cells, no CPT, ATP luminescence, 48 h | Potency, µM (doses to about 46.2 µM), without a hit: at the highest dose activity change, negative = growth inhibition, actives largely listed as inhibitors | 15% of 420,000 active | AID 686978, 2013; further: nearly all actives have a fitted effect of over 55% in size
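No-CPT arm: Tdp1-/-;hTDP1 DT40 cells (400/well) plus compounds, incubated ≥48 hr at 37 °C. Readout CellTiter-Glo luminescence.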
Numbers without * were called inactive; i = inactive; ? = inconclusive; . = no result shown; [ ] = dose if it differs, or a comment. The call rests on the fitted dose curve; in most records, active means well fitted curve in the direction sought with a large enough effect; inconclusive means small, poorly fitted or top-dose-only effect, or another doubt; inactive means no such curve, though single readings can be large; an effect the other way counts as inactive or inconclusive. Unless noted, on the % scale 0 is the no-effect control and ±100 the full control effect; potency means the concentration at half of the fitted maximal effect.

SMILES | HT1080NT lethal | KB-V1 cytotox | KB-3-1 tox | DT40 TDP1 CPT | HT1080 IDH1KD tx | TDP1 cell noCPT
CCCS(=O)(=O)c1cnc(C2COc3ccccc3O2)nc1N (centres undefined) | -26% | i | ? | ? | ? | 16µM*
CC(=O)c1c(C)[nH]c(C(=O)OCC(=O)NCc2ccccc2)c1C | 8% | ? | i | ? | -4% | ?
CC(C)c1ccc(NC(=O)Nc2csc3c2CCCC3)cc1 | . | i | ? | ? | . | ?
COCCCNC(=O)c1cnn(-c2ncc3c(n2)-c2ccccc2CCC3)c1C | . | . | . | -5%[9.04 µM] | . | -22%
CCCCN(C(C)=O)c1ccc2c(c1)C1CC2CCN1C(=O)OCc1ccccc1 (centres undefined) | -14% | i | i | 2.1µM* | -24% | 3.7µM*
C(=C\c1ccccc1)/CN1CCN(C(c2cc3ccccc3o2)c2nnnn2C2CCCCC2)CC1 (centres undefined) | 6% | i | i | 18µM* | 2% | ?
COC(=O)N/N=C/c1cc(C)n(-c2cccc3ccccc23)c1C | -4% | 21µM* | ? | -30% | 1% | -26%
Cc1ccc(C(=O)NC2CCc3ccccc3C2=O)cc1 (centres undefined) | 21% | i | i | ? | 1% | -25%
CN(C)c1ccc(C(CNC(=O)COc2ccc(Cl)cc2)N2CCCC2)cc1 (centres undefined) | -14% | i | i | ? | 2% | ?
CCOc1ccc2nc(SCC(=O)Nc3ccc(S(=O)(=O)N4CCCC4)cc3)c(C)cc2c1 | -20% | i | i | -22% | -12% | 0%
CC(Oc1ccc(Cl)cc1Cl)C(=O)NNC(=O)C(=O)N1CCCC1 (centres undefined) | -8% | ? | i | -6% | -5% | ?
O=C(NCc1ccccc1)C1=C[C@@H](c2coc3ccccc3c2=O)C[C@@H](OCc2ccc(CO)cc2)O1 | -16% | i | ? | 10µM* | -16% | 9.2µM*
CC1CCCN(C2(O)C(=O)Nc3ccc(Cl)cc32)C1 (centres undefined) | 8% | i | i | -10% | 3% | ?
CCc1ccc(C(C)NC(=O)/C=C/c2ccc(Br)cc2)cc1 (centres undefined) | -3% | ? | i | ? | -14% | -14%
COc1cccc(-c2cnc3c(NC=O)cc(-c4cccc(C(=O)N(C)C)c4)cn23)c1 | -21% | 23µM* | i | ? | ? | ?
Cc1ccccc1C1(CC(=O)N2CCOCC2)CC(=O)N(Cc2cccnc2)C1=O (centres undefined) | . | . | . | 16%[9.04 µM] | . | -7%
COc1ccc(NS(=O)(=O)c2ccc(OC)c(OC)c2)cc1OC | 2% | 21µM* | i | -11% | 1% | ?
Cc1cccc(C)c1OCC(=O)Nc1ccc2c(c1)OCCO2 | -11% | ? | 23µM* | 18µM* | -7% | ?
O=C(COC(=O)/C=C/c1ccc(S(=O)(=O)N2CCOCC2)cc1)NCc1ccccc1 | -20% | i | i | 7.3µM* | -10% | 13µM*
CCOc1ccc(S(=O)(=O)/N=C(/Nc2ccc(C)c(S(=O)(=O)N3CCOCC3)c2)c2ccccc2)cc1 | -3% | 9.2µM* | i | ? | 0% | ?
Cc1nnc(NC(=O)c2nc(SC(C)C)ncc2Cl)s1 | . | i | i | -19% | . | -8%
COc1ccc(OC)c(S(=O)(=O)N2CCN(CC(O)COc3ccc(C#N)cc3)CC2)c1 (centres undefined) | -6% | ? | i | ? | -1% | 23µM*
COc1cccc(-c2nc(CS(=O)(=O)CC(=O)NCCc3ccc(Cl)cc3)c(C)o2)c1 | . | i | i | ? | . | ?
O=C(Cn1cncn1)N1CCOc2ccc(CN3CCN(c4ccccc4)CC3)cc2C1 | . | . | . | 14%[9.04 µM] | . | 3%
CCCOc1ccccc1C1Oc2nc(SC)nnc2-c2ccccc2N1C(C)=O (centres undefined) | . | ? | i | . | . | .
SMILES | HT1080NT lethal | KB-V1 cytotox | KB-3-1 tox | DT40 TDP1 CPT | HT1080 IDH1KD tx | TDP1 cell noCPT
CCOc1ccccc1NC(=O)c1cc(SC)ccc1Cl | -20% | ? | i | ? | -22% | 18µM*
O=C(C[n+]1ccccc1)c1ccc(I)cc1 | . | ? | ? | -20% | . | ?
Cc1cccc(N2CCN(C(=O)c3ccc(Cl)c(S(=O)(=O)N4CCc5ccccc5C4)c3)CC2)c1C | 1% | ? | i | ? | 6% | 15µM*
CCOc1ccc(C(=O)C[n+]2ccccc2C)cc1 | 21% | i | i | 15% | 18% | -27%
Cc1ccc(NC(=O)CSc2nnc(-c3ccccc3)n2C)cc1 | . | i | ? | -1% | . | -20%
Cc1ccc(SCC(=O)Nc2cc(C)on2)cc1 | 8% | i | i | ? | 1% | -2%
COc1cccc(C(C)(O)c2nc(-c3ccc(F)cc3OC)cs2)c1 (centres undefined) | ? | i | i | 23µM* | ? | ?
O=C(CSC1=NS(=O)(=O)c2ccccc21)Nc1ccccc1 | -2% | i | 15µM* | 1.8µM* | -2% | 2.6µM*
Cc1ccc(CCNC(=O)c2ccc3nc(N4CCC(C)CC4)sc3c2)cc1 | . | i | i | ? | . | ?
Cc1ccccc1OCC(=O)Nc1ccc2c(c1)OCCO2 | 2% | i | i | -21% | 4% | ?
COc1ccc(N2CCN(C(=O)Cn3c(=O)c4cccn4c4cccnc43)CC2)cc1 | -2% | i | ? | ? | -9% | -27%
CN(C(=O)COC(=O)c1cccs1)c1ccccc1 | 16% | i | i | -3% | 18% | 3%
C=C1C=C(C(F)F)n2ncc(C(=O)N3CCc4ccccc4C3)c2N1 | . | i | ? | ? | . | ?
